A selection: hits, their analogues and other compounds. The true share with any hit is near 3.6%.
mHTT-CaM PPI inh: disrupts binding of mutant huntingtin to calmodulin. P42858. AlphaScreen His-mHTT/GST-CaM binding, luminescence. inhibition, % at 15 µM. 190,000 compounds, 3.6% hits. AID 1671202;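 note: 0% = both proteins with DMSO and 100% = one protein alone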
Pf apPOL block: Pf-apPOL DNA polymerase inhibition. Recombinant Pf-apPOL, molecular beacon fluorescence, 1.5 h. inhibition, % at 10 µM. 210,000 compounds, 0.25% hits. AID 1794808
The depositor's hits bear a star; i = inactive; · = no result shown; + = active, no number. Cut-off read from the data, not from the text of the source: active = inhibition above about 50%; inactive = the rest.

SMILES	mHTT-CaM PPI inh	Pf apPOL block
O=C(CCN1CCCC1)Nc1cccc(Br)c1	-4	-3
O=C(c1ccco1)N(CCCn1ccnc1)c1nc2c(Cl)cccc2s1	32	0
C=CCN(CC=C)S(=O)(=O)c1ccc(Cl)cc1	-27	·
Cc1ccc(C(=O)N2CCc3nc4cc(-c5ccccc5)[nH]n4c(=O)c3C2)cc1F	1	0
Cc1cccc(-n2cnc3cc(C(=O)N4CCc5ccccc54)ccc32)c1	67*	28
CCOc1ccc(N=c2scc(-c3ccccc3)n2CCO)cc1	35	-3
Cc1ccc2[nH]c3c(c2c1)CCCC3NCCCN(C)C (stereo not drawn)	36	-1
O=C(CSc1cn(Cc2ccc(F)cc2)c2ccccc12)N1CCOCC1	33	2
Cc1ccc(Nc2nccc(C3CCCN(C(=O)C(C)(C)C)C3)n2)cc1 (stereo not drawn)	39	-3
O=C(Nc1ccccc1)/C(=C\c1ccccc1)C(=O)Nc1cccc(C(F)(F)F)c1	-8	-1
CCOc1ccc(N=C(NN)c2ccc3ccccc3n2)cc1	56*	-7
O=C1Nc2ccccc2C1=Nc1ccc(N=C2C(=O)Nc3ccccc32)c([N+](=O)[O-])c1	15	1
O=C(Nc1ccc(Oc2ccccc2)cc1)C1CC(=O)N(c2ccccc2Cl)C1 (stereo not drawn)	72*	0
COc1cccc(NC(=O)C2CC(=O)N(c3ccccc3)C2)c1 (stereo not drawn)	0	-7
Cc1ccccc1C(NC(N)=O)c1ccccc1 (stereo not drawn)	-9	-4
N#Cc1ccc(CN2CC(C(N)=O)C3(CCOCC3)C2)cc1 (stereo not drawn)	2	-5
CC(C)(Oc1ccc(Cl)cc1)C(=O)N1CC(c2nc(-c3ccccn3)no2)C1	0	5
CCCCC(=O)Nc1ccc(NC(=O)c2ccccc2OC)cc1OC	8	1
COc1ccc(CN2COc3ccc4c(c3C2)OC(=Cc2ccco2)C4=O)cc1	51*	-6
Nc1c(C(=O)NCCNC(=O)c2nnn(-c3ccccc3)c2N)nnn1-c1ccccc1	21	-5
Cc1cccc(-n2nc3c(c2NC(=O)c2ccc(Br)o2)CSC3)c1	64*	-10
O=C1C(=O)N(Cc2ccc(Cl)c(Cl)c2)c2ccccc21	93*	-3
CN1CCCc2cc(C(CNC(=O)Cc3cccs3)N3CCOCC3)ccc21 (stereo not drawn)	29	-17
Cc1cccc(Nc2nc(-c3ccc(C)c(C)c3)cs2)c1	55*	-7
C=CCn1c(-c2ccccc2)csc1=Nc1c(C)n(C)n(-c2ccccc2)c1=O	4	-4
SMILES	mHTT-CaM PPI inh	Pf apPOL block
COCCCNC(=O)C1CCN(Cc2cc3ccccc3n2Cc2cccc(F)c2)CC1	51*	4
O=C(Nc1cccc2c1C(=O)c1ccccc1C2=O)c1ccc(Cl)s1	0	1
COc1ccc2c(c1)N1CCN(c3ccccc3)CC1C(C(=O)NCC1CC1)C2 (stereo not drawn)	40	-3
Cc1cc(C)cc(NC(=O)NCC2CCN(Cc3ccccc3F)CC2)c1	-3	-2
CCc1ccc(-n2[nH]c(=O)c(C=c3c(C)c(C#N)c4nc5ccccc5n4c3=O)c2O)cc1	57*	6
O=C1OC(c2ccccc2Cl)=N/C1=C\c1ccc(Br)cc1	-2	-6
O=[N+]([O-])c1cc(-n2cnnn2)ccc1N1CCOCC1	-6	·
O=[N+]([O-])c1ccc(C2Nc3ccc(F)cc3C3C=CCC32)cc1 (stereo not drawn)	91*	-29
NS(=O)(=O)c1ccc(NC(NC(=O)c2cccs2)C(=O)c2ccccc2)cc1 (stereo not drawn)	11	8
COc1ccccc1CN1CCc2nc(Nc3ccc4c(c3)OCO4)ncc2C1	51*	0
CCn1ncc(Br)c1C(=O)Nc1ccc(N(C)C)cc1	56*	-7
Cc1c(NC(=O)c2ccccc2I)cccc1-c1nc2ccccc2s1	4	-4
CCC(=O)NC(c1ccc(OC)c(OC)c1)c1cc([N+](=O)[O-])c2cccnc2c1O (stereo not drawn)	100*	20
CCn1c(C2CCN(C(=O)c3sccc3C)C2)nc2cccnc21 (stereo not drawn)	-6	-9
CC(C)Oc1ccc(C(=O)Nc2c3c(nn2-c2ccc(F)cc2)CSC3)cc1	25	-2
O=[N+]([O-])/C=C/c1ccc(-c2ccc(Br)cc2)o1	51*	-3
COC(=O)c1ccc(-c2csc(NC(=O)Nc3ccc4c(c3)OCO4)n2)cc1	-6	-7
Fc1cccc(Cl)c1C1Nc2cccc3cccc(c23)N1	49	·
Cc1ccc(C2=NC3(CCN(CC(=O)NCc4ccc(Cl)cc4)CC3)NC2=O)cc1	42	2
NS(=O)(=O)c1cccc(NS(=O)(=O)c2ccccc2)c1	·	18
O=C(c1cc2cn(C3CC3)cc2s1)N1CCCCCC1	20	5
O=S(=O)(Nc1ccc(F)cc1)c1ccc2[nH]c3c(c2c1)CCCC3	98*	-4
O=C(NCc1ccc(F)c(Cl)c1)C1CCN(c2cncnc2N2CCCC2)CC1	90*	2
Cn1nc(COc2ccccc2)c2c1CCN(Cc1ccoc1)C2	67*	2
O=C(CN1CCC(C(=O)Nc2nc3ccccc3s2)CC1)Nc1ccc(F)cc1	-6	-2
SMILES	mHTT-CaM PPI inh	Pf apPOL block
COc1ccc(-c2cc3ccc4c(c3oc2=O)CN(CC2CCCO2)CO4)c(OC)c1 (stereo not drawn)	9	-6
CN(C)S(=O)(=O)c1ccc(C(=O)NC(C)(C)CO)o1	100*	-3
COc1cc2sc(C(=O)NCC(F)(F)C(F)(F)F)c(Cl)c2cc1OC	-16	-1
Oc1cccc2ccc(/C=C/c3cc4c(cc3Cl)OCO4)nc12	56*	-7
Cn1c(=O)c2c(nc(SC(c3ccccc3)c3ccccc3)n2C)n(C)c1=O	0	-10
Cc1nc(-c2nnc(NC(=O)Cc3ccc4c(c3)OCO4)o2)cs1	43	6
O=C(NCc1ccncc1)c1cnn2c(-c3cccc(F)c3)ccnc12	3	2
Cc1cc(C)c(S(=O)(=O)N2CCCC(C)(C(=O)NCc3cccc(F)c3)C2)c(C)c1 (stereo not drawn)	8	-2
CCOc1ccc(CNc2ccc3c(c2)ncn3C(C)(C)C)cc1	30	5
COc1ccc(CCNC(=O)c2noc3c2CC(C)CC3)cc1OC (stereo not drawn)	3	-3
COc1cc(OC)c(C=Nc2ccc(O)cc2)cc1Br	64*	3
COc1cc(OC)cc(-n2nc(C(=O)N3CCCCC3)c3ccccc3c2=O)c1	4	1
COC(=O)c1cc(Nc2ccccc2OC)c2cccc(OC)c2n1	0	0
COc1ccc(CC(=O)N2CCCC2c2ccccc2F)cc1OC (stereo not drawn)	-2	-2
COc1ccc(OC)c(/C=C2/C(=O)N(c3ccccc3)N=C2C)c1	7	1
CSc1nc(N)nc(SC/C=C/c2ccccc2)c1C#N	-8	-1
CCc1ccc(CNC(=O)c2ccc3[nH]c4c(c3c2)CN(C(C)=O)CC4)cc1	41	-13

Screening data: PubChem, University of Kansas High Throughput Screening Laboratory
